Screens deposited in PubChem BioAssay by National Center for Advancing Translational Sciences (NCATS).
In the library only some 19% were active in any assay of this set; here they are far more common.
TDP1 inh: qHTS Assay for Inhibitors of Tyrosyl-DNA Phosphodiesterase (TDP1); Potency, µM (top dose mostly 130 µM), most hits filed as inhibitors; recombinant TDP1, AlphaScreen DNA substrate cleavage; 350,000 compounds, 0.28% hits; Tyrosyl-DNA phosphodiesterase 1 (Homo sapiens), Q9NUW8; further: nearly all actives have a fitted effect of over 40% in size
Target sequence (Q9NUW8 whole entry, looked up): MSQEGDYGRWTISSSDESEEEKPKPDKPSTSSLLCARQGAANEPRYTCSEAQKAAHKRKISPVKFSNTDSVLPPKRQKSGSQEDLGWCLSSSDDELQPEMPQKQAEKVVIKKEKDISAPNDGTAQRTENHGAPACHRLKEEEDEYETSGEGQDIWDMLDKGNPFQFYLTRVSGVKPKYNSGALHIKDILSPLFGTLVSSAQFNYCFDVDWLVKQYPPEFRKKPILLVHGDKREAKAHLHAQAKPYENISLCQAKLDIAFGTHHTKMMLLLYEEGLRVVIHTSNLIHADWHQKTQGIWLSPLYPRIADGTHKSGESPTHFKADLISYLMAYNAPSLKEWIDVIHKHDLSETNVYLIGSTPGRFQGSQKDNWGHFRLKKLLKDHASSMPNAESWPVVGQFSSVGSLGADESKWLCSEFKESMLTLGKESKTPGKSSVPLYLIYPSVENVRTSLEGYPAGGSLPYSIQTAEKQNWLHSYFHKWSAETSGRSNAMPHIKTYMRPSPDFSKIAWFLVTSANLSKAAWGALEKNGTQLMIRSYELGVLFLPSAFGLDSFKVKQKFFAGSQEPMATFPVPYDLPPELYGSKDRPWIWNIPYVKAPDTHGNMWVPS
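Steps: enzyme plus compound, 15 min RT; add biotin/phosphotyrosine-FITC oligonucleotide (15 nM final), react 5 min; add donor/acceptor beads (10 ug/ml final), 10 min; read AlphaScreen. Tdp1 at 1 nM final.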
IL1B secr inh: qHTS for Inhibitors of Inflammasome Signaling: IL-1-beta AlphaLISA Primary Screen. activity change, % at 57.5 µM. THP-1 LPS/ATP IL-1B secretion, AlphaLISA, 16 h; active compounds read low. AID 743279, 2014. 360,000 compounds, 4.7% hits; in the data active means activity change below about -50%; inconclusive means mostly about -30% to -49%
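THP-1 cells pretreated 1 hr with compounds (up to 57.5 uM final), then stimulated with LPS (250 ng/mL final) plus ATP (1.25 mM final); secreted IL-1B measured by AlphaLISA after 16 hr, decreased signal indicating inhibition.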
TDP1 cell CPT: qHTS for Inhibitors of human tyrosyl-DNA phosphodiesterase 1 (TDP1): qHTS in cells in presence of CPT. chicken DT40 Tdp1-/-;hTDP1 cells + 20 nM CPT, ATP luminescence, 48 h. Potency, µM (top dose mostly 46.2 µM), hits mostly inhibitors. 420,000 compounds, 12% hits; further: nearly all actives have a fitted effect of over 55% in size
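Chicken DT40 Tdp1-/- cells stably complemented with human TDP1 were seeded at 400 cells/well in medium containing 20 nM camptothecin, exposed to pin-transferred compounds, and grown at 37 °C for at least 48 hr. Viability was read as ATP luminescence.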
TGFb SMAD3 inh: qHTS for Inhibitors of TGF-b; HepG2 CAGA-GFP TGF-b/SMAD3 reporter, GFP fluorescence, 18 h; TGF-beta stimulated, 500 pg/mL final; Potency, µM (top dose mostly 46.1 µM), most hits filed as inhibitors; 410,000 compounds, 1.2% hits; AID 588855, 2011; further: nearly all actives have a fitted effect of over 65% in size
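GFP signal (ex488/em500-530) from TGF-beta-stimulated HEPG2 CAGA-GFP cells, 500 pg/mL final, 18 h at 37 degrees C in DMEM plus 1% FBS, normalized to unstimulated and DMSO-stimulated controls.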
HepG2 tox: qHTS for Inhibitors of TGF-b: Cytotox Counterscreen | HepG2 CAGA-GFP viability, ATP luminescence, 18 h | Potency, µM (top dose mostly 46.1 µM), most hits filed as cytotoxic | AID 588856, 2011 | 410,000 compounds, 0.76% hits
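CellTiter-Glo luminescence gave cytotoxicity after 18 hours at 37 degrees C. The cells were HepG2 CAGA-GFP in 1% FBS DMEM, stimulated with 500 pg/mL TGF-beta after compound addition. %Activity was normalised to no-cell wells (complete cell-killing) and DMSO (no toxicity), and curves were fitted and classified.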
TDP1 cell noCPT: qHTS for Inhibitors of human tyrosyl-DNA phosphodiesterase 1 (TDP1): qHTS in cells in absence of CPT; DT40 Tdp1-/- hTDP1 cells, no CPT, ATP luminescence, 48 h; Potency, µM (highest dose often 46.2 µM), hits mostly inhibitors; 420,000 compounds, 15% hits; further: nearly all actives have a fitted effect of over 55% in size
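Chicken DT40 Tdp1-/- cells stably complemented with human TDP1 were seeded at 400 cells/well with DMSO in place of 20 nM camptothecin. After compound pinning, cells grew at least 48 hr at 37 °C; viability read by CellTiter-Glo luminescence.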
A number is an active result; – = inactive; ? = inconclusive; · = no result given; [ ] = remark or other dose. Unless noted, the call rests on the fitted dose curve; in most records, active means well fitted curve in the direction sought with a large enough effect; inconclusive means small, poorly fitted or top-dose-only effect, or another doubt; inactive means no such curve, though single readings can be large; an effect the other way counts as inactive or inconclusive.

SMILES	TDP1 inh	IL1B secr inh	TDP1 cell CPT	TGFb SMAD3 inh	HepG2 tox	TDP1 cell noCPT
Cc1noc(C)c1-c1ccc2ncnc(NCc3ccccc3C(F)(F)F)c2c1	–	·	·	·	·	·
CS(=O)(=O)Nc1cccc(-c2cncnc2-n2ccnc2)c1	·	·	–	·	·	–
COc1ccc(OCCNC(=O)c2ccc3nc(C)c(N(C)C(=O)CCc4ccccc4)n3c2)cc1	·	–	23.1µM	–	–	?
N#Cc1ccc(-c2cccs2)nc1SCc1c(F)cccc1Cl	–	·	0.82µM	–	–	0.651µM
CCc1ccc2nc(NC(=O)C3CCN(c4ncnc5sc(C)c(C)c45)CC3)sc2c1	–	–	?	?	–	?
CCN(C(=O)C1CCN(S(=O)(=O)c2ccc3c(c2)CCCN3C(C)=O)CC1)c1cccc(C)c1	–	·	?	?	–	23µM
Cc1cccc(N2CCN(C(=O)c3cccc(-n4c(C)nc5cccnc54)c3)CC2)c1C	–	·	7.3µM	–	–	5.8µM
CCOC(=O)c1c(NC(=O)COC(=O)c2nc(Cl)ccc2Cl)sc(C(=O)NC)c1C	–	–	–	–	–	–
CCOC(=O)NC1(Nc2cccc(Cl)c2)Oc2ccccc2O1	–	–	?	–	–	23.1µM
Cc1ccc(S(=O)(=O)N2CCN(c3nc(-n4cncn4)nc4ccccc34)CC2)cc1	·	·	–	·	·	?
CC/C=C1/N=C2C(=O)N(C)C(=O)N=C2N(C)N1	–	·	0.0891µM	?	–	?
COc1ccc(C2CC(c3ccccc3)=NN2C(=O)COC(=O)c2cccc(O)c2)cc1 (configuration not stated)	–	–	?	?	–	?
O=C(CN1C(=O)COc2ccc(S(=O)(=O)N3CCCC3)cc21)N1CCN(c2ccccc2)CC1	–	·	–	–	–	?
Cc1ccnc(Sc2ccc([N+](=O)[O-])cn2)n1	–	–	–	–	–	–
CCN(CC)CCN(Cc1cc2cc3c(cc2[nH]c1=O)OCCO3)C(=S)NCC(C)C	·	-62	?	–	–	?
COc1ccc2ccc3c(c2c1)N=CC1(O3)N(C)c2ccccc2C1(C)C (configuration not stated)	–	–	?	7.9µM	–	23µM
CC(=O)c1ccc(Nc2cc(C)nc3ccccc23)cc1	–	–	11.6µM	–	–	13µM
CC(C)c1ccc(S(=O)(=O)c2cn(CC(=O)Nc3ccc(F)cc3)c3ccccc3c2=O)cc1	–	·	–	–	–	–
COc1cc(CN2CCC(n3nccc3NC(=O)c3ccc4c(c3)OCO4)CC2)ccc1O	–	–	–	–	–	–
